This note sets out measurements from the supplement of paper PMC11417369.

± gives the standard deviation of the averaged measurements. Whole data set: some 25,000 sequences, median “ln(normalized median fluorescence intensity)” near 7.9, cut for the highest 2% near 11. What follows is part of a selection rich in the highest values, with near analogues and random picks from the rest.

The assay has as its system PfAP2-I AP2 domain 3 (GST-tagged). As to the kind of experiment: gcPBM binding intensity (ln(normalized median fluorescence intensity)); higher = stronger DNA binding. The method, boiled down: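 Binding intensity is the highest Masliner-normalised natural-log median intensity over replicate spots in either probe orientation. To obtain it, GST-tagged P. falciparum DNA-binding domains made in E. coli were incubated for 1 h on an Agilent 4 × 180k array of primer-extended double-stranded 36-bp intergenic genomic probes plus negative controls. Detection used Alexa488 anti-GST antibody with scanning at 488 nm.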
As to “AAATCGTAATATATTTGTACTTATTTGAAAAATCCA [XGTACX_site8141]”, the “gcPBM binding intensity (ln)” value was found to be 7.76 ± 0.33.
With “ATTGTTATTTATTGTGTGCGCATTAATACATACATA [GTGCAC_site9982]”, the “gcPBM binding intensity (ln)” value stood at 8.95 ± 0.41.
For “TTATAAAAAATTTTAGTGCATATATGATTTATATAT [GTGCAC_site9831]”, the “gcPBM binding intensity (ln)” value worked out at 10.1 ± 0.33.
To “ATCAAAATGTTAAAGATACACACCTAACAAACACAA [CACACA_site955]” belongs 7.96 ± 0.19; to “TAGAACAAATAAAACACACACATATAAATATAGATG [CACACA_site7325]”, 7.65 ± 0.73.
Then “GTTCCAGGCATTCGTGCGCACAAATAGAAACAATTA [GTGCAC_site9824]”, with 11.15 ± 0.035; and “AATATTATAAATGATACACACTTAAAATACAGACAC [CACACA_site8868]”, with 8.19 ± 0.4; and “TATATGAACTTATATACACACCATTTTTGTAAATCT [CACACA_site4547]”, with 7.62 ± 0.54.
To “ATAAAAAAAAATATTTGTACACATATTTATATATTA [XGTACX_site8147]” belongs 7.63 ± 0.36; to “TAAATTATATTATGCACACTTAAAAATATATTTAAC [CACACA_site3512]”, 10.4 ± 0.49.
Regarding ACATATTAAATATGAGTGCAATATATATATATATAA, the “gcPBM binding intensity (ln)” value worked out at 10.9 ± 0.43.
Then “ACATATCGGGTGCATTAACACACATTTATTTGAATA [CACACA_site8736]”, with 11.8 ± 0.52.
Then “TTTTTTTTTTTTTTTTTTTTTTTTGGGTCCCATACA [CACACA_negctrl_site913]”, with 8.1 ± 0.63.
To “CAAAAGGATATGCACACACACACACGGATATTTATA [CACACA_site7099]” belongs 8.985 ± 0.064; to “TTTTTAATCAGAAATATTTATTAAAGAATTTTATAG [GTGCAC_negctrl_site725]”, 7.32 ± 0.34.
Consider “ATTTTATTTTCATATGAACACACATATATATATTAT [CACACA_site8741]”, for which the “gcPBM binding intensity (ln)” value was 8.35 ± 0.45.
To “TGAAATAACCCATGTGCATGCACTTCAATAACTGAA [TGCATGCA_site1041]” belongs 9.54 ± 0.47; to “AGATTATATAAAAAAGTGCATATTTTCATTTTTTTT [GTGCAC_site9448]”, 9.07 ± 0.13.
Then “AGGATATGCAGACACACACACATATAGATTTATATA [CACACA_site7100]”, with 7.74 ± 0.55.
With TTTTTAATATATTAGGTGCACAATAATACACTTTAT, the “gcPBM binding intensity (ln)” value was determined as 11.51 ± 0.064.
As to “GAAAGAAAATATTAAGTGCATATTTTAATGATACAA [GTGCAC_site9712]”, the “gcPBM binding intensity (ln)” value is 9.02 ± 0.2.
For “AAATTCCACGGACACACACACATATAAATAAATAAA [CACACA_site4811]”, the “gcPBM binding intensity (ln)” value is 8.23 ± 0.37.
Turning to “TACAAATATATAAAATGTACATATATATACATATTA [XGTACX_site3029]”, the “gcPBM binding intensity (ln)” value was 7.46 ± 0.27.
As to “TTTTTTCAATTTTTTTTAAATAAACCACAAAAAAAA [CACACA_negctrl_site1701]”, the “gcPBM binding intensity (ln)” value came to 7.74 ± 0.49.
To “ATTATCCATCAAAAGGTGCAAATTTTTAATTATAAA [GTGCAC_site9932]” belongs 10.5 ± 0.49.
To “GAATATGTAAAGAAAGGTACACATGAAAATATGTGT [XGTACX_site446]” belongs 7.71 ± 0.66; to “CTTATATTAATTATTACACACATATTTATAAATGCA [CACACA_site6501]”, 8.07 ± 0.47; to “ATTGCCATTGTTAATGCATGTAACAATTCAGCTCAT [TGCATGCA_site56]”, 8 ± 0.83.
As for “TTTTATAAATACACACGTACGTGTGCATAACGTTTT [XGTACX_site3199]”, the “gcPBM binding intensity (ln)” value was 9.465 ± 0.092.
Then “ACCAATAATATACATACACACATAAAGGTTTATATA [CACACA_site315]”, with 7.95 ± 0.44.
For “CAAGTATTAATTATGTGTACATATATATATATATAT [XGTACX_site5311]”, the “gcPBM binding intensity (ln)” value is 9.36 ± 0.23.
Then “CTCATAGTTGGGTGCACACAAAAAATTAAAAAAATA [CACACA_site3032]”, with 11.1 ± 0.81; and “AGTGCATACATGAATTGTACTTTAAAATAAATTCTA [XGTACX_site8156]”, with 9.7 ± 0.52; and “ATAAAATATATATGCACACACATATATATTTCATAC [CACACA_site3547]”, with 9.5 ± 0.14.
To “TTATAATTTTAATGTGCACACAATTAAAATATTATA [CACACA_site5172]” belongs 10.79 ± 0.085; to “CCATAACTCATATGCACACATAAATATTACATATAT [CACACA_site3821]”, 8.87 ± 0.13.
To “ACATATTTTTAATACACACTCAAAAAAGTACTTAAC [CACACA_site3014]” belongs 8.2 ± 0.28; to “TTTTATTGTTTTTTTTTTTTTTCTTTTTTTTTTTTT [CACACA_negctrl_site1094]”, 7.91 ± 0.46.
As for “TGATTCAATTTATGCACACTAAAAATTAATTATATT [CACACA_site271]”, the “gcPBM binding intensity (ln)” value came out at 9.65 ± 0.23.
With “AATAATAATAAAAATAAACACACATATATATGTATA [CACACA_site8928]”, the “gcPBM binding intensity (ln)” value was found to be 7.57 ± 0.28.
Then “AATATAAAAATGCACACACACAAAAAAAAAAAAAAA [CACACA_site6546]”, with 9.03 ± 0.16.
For “TGTGCCCAAAATTATGCACACACCTAAAATTAATTT [CACACA_site2914]”, the “gcPBM binding intensity (ln)” value is 10.3 ± 0.4.
For “AAAAAAAAAAAAAAAGTGCACTGAAAATATATTGAA [GTGCAC_site9395]”, the “gcPBM binding intensity (ln)” value was 11 ± 0.2.
Then “ATTTTACATATTTGCACACATATATTTAAATACATA [CACACA_site4627]”, with 9.85 ± 0.28.
Take “TACCTTTTTTATGTTGCACACTGGGATGTTTTCTAA [CACACA_site1653]”: the “gcPBM binding intensity (ln)” value worked out at 9.51 ± 0.15.
Then “ATGTCTATAATAAGAACACACATATATTTAATTTAA [CACACA_site7394]”, with 7.64 ± 0.44.
To “AAGGTAGAAATATGTTGTACGGTTTGGAGGAAGCAA [XGTACX_site1105]” belongs 8.12 ± 0.49.
Then “ACATACATATGTAAATGTACAAAATATCCATAGATT [XGTACX_site2782]”, with 7.54 ± 0.77; and “TATGTGCACCCATATACACACACAAATACAATGATA [CACACA_site8295]”, with 11.3 ± 0.85; and “ACTCTCTTATATTAAACACACATATTTATAGGTATA [CACACA_site7302]”, with 8.07 ± 0.45.
With “TATATATATATATATGTGCACTGGACATATTTTTAT [GTGCAC_site9721]”, the “gcPBM binding intensity (ln)” value was determined as 10.09 ± 0.099.
“TGTCGGCTTAGATTAGTGCACTGAAAAATGAAGTAT [GTGCAC_site9919]”: the “gcPBM binding intensity (ln)” value came out at 11.8 ± 0.28.
To “AGAATTTTAGATTTAGCACACATTTTTTTTTTTTTT [CACACA_site4081]” belongs 8.34 ± 0.45; to TATATAAATTAACCAGTGCATTATTTGGAAATTATT, 11.1 ± 0.59; to “TAAATTATTATCCCCTCACACACAAAAATAAAAAGA [CACACA_site2886]”, 8.56 ± 0.25.
To “TCAAAATATCCAAAAGAATAAAGAAAAAAAAAAAGA [CACACA_negctrl_site1377]” belongs 7.5 ± 0.41.
Then “TAAGTTATATGTATATGTACTTATATATATATATAT [XGTACX_site5402]”, with 9.16 ± 0.76; and “ACAGAATATTTAATTCAACACACATACATATTTATT [CACACA_site8734]”, with 7.61 ± 0.52.
Turning to “TATAAAAATAAGCACACACACAAATATATATTTATT [CACACA_site922]”, the “gcPBM binding intensity (ln)” value worked out at 8.12 ± 0.25.
Then “TATTTTATAATAGGCACACATATAAAAATATATATA [CACACA_site4127]”, with 7.96 ± 0.52; and “AAAAAAAATAAAATGAATAAATAAGAATTACATATT [CACACA_negctrl_site863]”, with 7.39 ± 0.65; and “TGTTTTATTTTATTAGTGCATTTTTATTTATAATAG [GTGCAC_site9453]”, with 9.77 ± 0.2.
Then “ACGTACTGCCCTAAAGTGCATATATAATATAAACGA [GTGCAC_site9911]”, with 10.1 ± 0.34; and “ATATAATATCTGTATACACACATATTATATAATATT [CACACA_site5940]”, with 7.86 ± 0.51; and “TATATATATATATAGGTGCAATATTGAAAAAATATC [GTGCAC_site9535]”, with 11.3 ± 0.47.
Regarding “GCTAAAAGTATATGCACACACATATATATGCACATA [CACACA_site1635]”, the “gcPBM binding intensity (ln)” value stood at 10.3 ± 0.16.
To “AATATAAACACAAACACACACATATATATATATATA [CACACA_site4307]” belongs 9.49 ± 0.45.
Then “ACAATATGCAAAAAGTGTACACATTCATTTATATAA [XGTACX_site1061]”, with 8.34 ± 0.32; and “GTATTTCTTTAATATACACACACCAAAACAAAAAAA [CACACA_site579]”, with 8.13 ± 0.49; and “TTTTTTTTTAAGCAAAGGAAATCAAAATAAAAATAT [CACACA_negctrl_site719]”, with 7.92 ± 0.56.
Then “ATATTATGTGATTGTGCACACTGGAGATTTTTTTTA [CACACA_site1453]”, with 10.9 ± 0.17; and “ATAATTACATAGATTGGTACACATTTTTGATTGTAT [XGTACX_site3802]”, with 7.71 ± 0.44; and “TGTTTTTCATAGTGCACACATAACCAAAAATAGTAT [CACACA_site3150]”, with 11.5 ± 0.67.
On to “TTTTTTTTTTTTTTTGCACACTTAAATTTGGTGGCT [CACACA_site5319]”, for which the “gcPBM binding intensity (ln)” value worked out at 9.54 ± 0.16.
Then “TGTTGGCAGGTGAATGCATGCATATAAGTCTATCTG [TGCATGCA_site781]”, with 8.02 ± 1.1; and “TTCTTCTGTTTTATTACACACCATTTTGTGGATACA [CACACA_site5181]”, with 8.38 ± 0.71.
Then “TATGTGTGCAAAAACTGTACACATTAAAGGTATATA [XGTACX_site7627]”, with 9.32 ± 0.28.
Then “TTTAAATTTTAATATGCACACAAAATGTTATATTAA [CACACA_site8015]”, with 9.06 ± 0.13; and “TTTCACATATATATGGTGCATATTTTATGTGTAAAT [GTGCAC_site9937]”, with 9.95 ± 0.52.
TATAAGTAGATAAGGGTGCACAATATAAATATATAG: the “gcPBM binding intensity (ln)” value was determined as 11.55 ± 0.021.
To CATATTATTATTTTGGTGCATACTTATATATATTTT belongs 9.53 ± 0.085; to “ATGTCAAATTTTTGTGCACACATATATAGTTATTAT [CACACA_site2242]”, 10.78 ± 0.028.
“ACTAACATATATTCAACACACATATACCTTCAACCC [CACACA_site3011]”: the “gcPBM binding intensity (ln)” value is 7.94 ± 0.72.
For ATATTTTATGTAAAGGTGCAAAACAACATTAAAAAA, the “gcPBM binding intensity (ln)” value came to 10.9 ± 0.47.
On to “ATATATACATATAAATGTACATAATTATTATGCACA [XGTACX_site1261]”, for which the “gcPBM binding intensity (ln)” value came to 11.3 ± 0.82.
To “ATTGTATTAAAATGCACACATATCAAGAGGAATTTT [CACACA_site283]” belongs 9.095 ± 0.064; to “TTTATTTTAACTTGTTCACACATTTGAATAAATAAA [CACACA_site5064]”, 7.71 ± 0.33; to “TATATATTTGTTCACACACACACAAAAAAAAAAAAA [CACACA_site2475]”, 8.08 ± 0.52.
Then “AATATAATATAATGCACACATAAACAAAAAAAAAAA [CACACA_site783]”, with 11.2 ± 1; and “AAGAAAATATAAAATGCACACTATAAATTGTATATA [CACACA_site7928]”, with 8.73 ± 0.014.
